Measured values: PubChem BioAssay (EPA / NIEHS)
Results filed as inconclusive are left out. Calls of active or inactive are those of the source. The calls were made as follows, unless noted: active = hit-call score of the fitted dose curve at least 0.9, where 1 is the maximum; inconclusive = response in the unintended direction; inactive = score below 0.9.

Experiments:
[1] = target: human RAR-related Orphan Receptor gamma (RORg), RORC (gene 6097) (UniProt P51449); test: ATG_RORg_TRANS: Attagene TRANS-FACTORIAL HepG2 Assay for human RAR-related Orphan Receptor gamma (RORg) (AID 2283011);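 as to AC50: potency for induction of reporter transcripts above DMSO so activators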
Chain of human RAR-related Orphan Receptor gamma (RORg), RORC (gene 6097) (P51449 whole entry, looked up, the tested form may be a part): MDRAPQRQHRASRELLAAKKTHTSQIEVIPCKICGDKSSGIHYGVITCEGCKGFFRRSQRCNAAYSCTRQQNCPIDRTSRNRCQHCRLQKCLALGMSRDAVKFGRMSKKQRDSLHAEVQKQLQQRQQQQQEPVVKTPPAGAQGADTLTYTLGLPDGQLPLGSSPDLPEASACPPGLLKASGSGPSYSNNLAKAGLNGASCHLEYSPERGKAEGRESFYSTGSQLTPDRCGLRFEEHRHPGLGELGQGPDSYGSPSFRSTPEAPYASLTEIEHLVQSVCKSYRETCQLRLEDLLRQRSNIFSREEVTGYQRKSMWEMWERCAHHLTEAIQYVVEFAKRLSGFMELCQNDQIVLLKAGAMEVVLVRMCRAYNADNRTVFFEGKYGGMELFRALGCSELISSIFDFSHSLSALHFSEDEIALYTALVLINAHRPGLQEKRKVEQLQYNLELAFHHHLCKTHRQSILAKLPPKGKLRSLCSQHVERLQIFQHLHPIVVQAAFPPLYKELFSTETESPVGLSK
Outline: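 HepG2 cells transiently transfected with GAL4-UAS reporter units and chimeric RORg-Gal4 construct; after 24 h chemical exposure, reporter mRNA measured by RT-PCR with fluorescent capillary electrophoresis, gain of signal fitted against DMSO.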

[2] = target: Retinoic acid receptor RXR-alpha (Homo sapiens) (UniProt P19793); test: ATG_RXRa_TRANS: Attagene TRANS-FACTORIAL HepG2 Assay for human Retinoid X Receptor alpha (RXRa) (AID 2283012)
Chain of Retinoic acid receptor RXR-alpha (Homo sapiens) (P19793 whole entry, looked up, the tested form may be a part): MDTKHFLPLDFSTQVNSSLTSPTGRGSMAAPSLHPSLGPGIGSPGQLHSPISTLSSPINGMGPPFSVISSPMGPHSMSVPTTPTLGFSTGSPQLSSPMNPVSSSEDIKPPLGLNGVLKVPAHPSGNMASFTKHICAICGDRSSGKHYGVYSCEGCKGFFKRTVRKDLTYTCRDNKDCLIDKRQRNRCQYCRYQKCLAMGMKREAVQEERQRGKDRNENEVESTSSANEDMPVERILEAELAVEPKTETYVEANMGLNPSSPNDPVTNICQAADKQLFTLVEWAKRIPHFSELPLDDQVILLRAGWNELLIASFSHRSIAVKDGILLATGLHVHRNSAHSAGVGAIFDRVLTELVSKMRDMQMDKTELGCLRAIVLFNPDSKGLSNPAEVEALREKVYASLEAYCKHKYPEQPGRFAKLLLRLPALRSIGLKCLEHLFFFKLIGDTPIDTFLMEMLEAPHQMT
Outline: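 TRANS format reporting activity of exogenous RXRa-Gal4 chimera in transiently transfected HepG2, 24 h exposure. Reporter transcripts quantified by RT-PCR with capillary electrophoresis, with gain of signal scored relative to DMSO.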

[3] = target: human Retinoid X Receptor beta (RXRb), RXRB (gene 6257) (UniProt P28702); test: ATG_RXRb_TRANS: Attagene TRANS-FACTORIAL HepG2 Assay for human Retinoid X Receptor beta (RXRb) (AID 2283013)
Chain of human Retinoid X Receptor beta (RXRb), RXRB (gene 6257) (P28702 whole entry, looked up, the tested form may be a part): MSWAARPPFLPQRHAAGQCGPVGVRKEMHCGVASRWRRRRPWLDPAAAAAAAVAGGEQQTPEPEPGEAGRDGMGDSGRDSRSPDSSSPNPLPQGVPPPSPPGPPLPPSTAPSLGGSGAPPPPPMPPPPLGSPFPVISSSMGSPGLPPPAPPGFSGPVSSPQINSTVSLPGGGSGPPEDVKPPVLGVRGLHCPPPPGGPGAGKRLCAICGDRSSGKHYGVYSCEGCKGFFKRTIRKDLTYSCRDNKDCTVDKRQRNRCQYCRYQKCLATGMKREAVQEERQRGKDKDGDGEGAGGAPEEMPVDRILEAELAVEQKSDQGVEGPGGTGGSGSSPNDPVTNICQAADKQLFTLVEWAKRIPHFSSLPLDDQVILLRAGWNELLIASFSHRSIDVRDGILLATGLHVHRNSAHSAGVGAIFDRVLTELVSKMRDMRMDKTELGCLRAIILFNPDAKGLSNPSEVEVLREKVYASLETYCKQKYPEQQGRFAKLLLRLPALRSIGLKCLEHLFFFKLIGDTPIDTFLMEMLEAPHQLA
Outline: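 Readout is reporter transcript induction after 24 h dosing. It is measured by RT-PCR of total RNA followed by fluorescent capillary electrophoresis. HepG2 liver cells carry transfected multiple reporter units driven by an exogenous RXRb-Gal4 fusion; activity is relative to DMSO.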

[4] = read-out: E-selectin (Homo sapiens) (UniProt P16581); test: BSK_3C_Eselectin: BioMAP Diversity Plus: 3C Assay for Eselectin Biomarker Activity (AID 2283015; active = hit-call score of the fitted dose curve at least 0.9, where 1 is the maximum; inactive = score below 0.9;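 as to outcome: cell surface E-selectin protein quantified by ELISA 24 h after dosing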); conditions: primary human endothelial cells (HUVEC); actives raise or lower the signal
Outline: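 Primary human umbilical vein endothelial cells (3C system), read 24 h after compound addition; E-selectin measured by ELISA. Bidirectional curve fitting against DMSO baseline; cytotoxicity by parallel SRB total-protein staining.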

[5] = read-out: Interleukin-1 alpha (IL1a), IL1A (gene 3552); test: BSK_BE3C_IL1a: BioMAP Diversity Plus: BE3C Assay for Interleukin-1 alpha (IL1a) Biomarker Activity (AID 2283016; active = hit-call score of the fitted dose curve at least 0.9, where 1 is the maximum; inactive = score below 0.9); conditions: primary human bronchial epithelial cells; actives raise or lower the signal
Outline: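 IL-1a measured by ELISA after 24 h treatment of human primary bronchial epithelial cells, with gain or loss of signal fitted versus DMSO. Parallel cultures stained with SRB gauge overt cytotoxicity.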

[6] = read-out: Monocyte Chemoattractant Protein-1 (MCP1), CCL2 (gene 6347); test: BSK_3C_MCP1: BioMAP Diversity Plus: 3C Assay for Monocyte Chemoattractant Protein-1 (MCP1) Biomarker Activity (AID 2283017; active = hit-call score of the fitted dose curve at least 0.9, where 1 is the maximum; inactive = score below 0.9); conditions: primary human endothelial cells (HUVEC); actives raise or lower the signal
Outline: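 Human umbilical vein endothelial cells (3C system) exposed to chemicals for 24 h; MCP-1 quantified by ELISA against the DMSO baseline with bidirectional fitting, and parallel SRB staining used to assess cytotoxicity.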

[7] = read-out: Human Leukocyte Antigen - DR isotype (HLADR), HLA-DRA (gene 3122); test: BSK_3C_HLADR: BioMAP Diversity Plus: 3C Assay for Human Leukocyte Antigen - DR isotype (HLADR) Biomarker Activity (AID 2283019; active = hit-call score of the fitted dose curve at least 0.9, where 1 is the maximum; inactive = score below 0.9;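 as to outcome: ELISA of cell-surface HLA-DR on HUVEC 24 h after dosing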); conditions: primary human endothelial cells (HUVEC); actives raise or lower the signal
Outline: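 HUVEC monoculture, HLA-DR measured by ELISA 24 h after chemical dosing. Fitted bidirectionally against DMSO baseline; parallel SRB staining assessed cytotoxicity, with 3C proliferation read by SRB at 48 h.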

[8] = read-out: Interleukin-8 (IL8), CXCL8 (gene 3576); test: BSK_3C_IL8: BioMAP Diversity Plus: 3C Assay for Interleukin-8 (IL8) Biomarker Activity (AID 2283020; active = hit-call score of the fitted dose curve at least 0.9, where 1 is the maximum; inactive = score below 0.9); conditions: primary human endothelial cells (HUVEC); actives raise or lower the signal
Outline: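 IL-8 was measured by ELISA in HUVEC cultures 24 h after chemical dosing, with gain or loss of signal fitted relative to DMSO. Parallel SRB total-protein staining tracked overt cytotoxicity.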

[9] = target: human Thyroid Receptor alpha (THRa1), THRA (gene 7067) (UniProt P10827); test: ATG_THRa1_TRANS: Attagene TRANS-FACTORIAL HepG2 Assay for human Thyroid Receptor alpha (THRa1) (AID 2283014)
Chain of human Thyroid Receptor alpha (THRa1), THRA (gene 7067) (P10827 whole entry, looked up, the tested form may be a part): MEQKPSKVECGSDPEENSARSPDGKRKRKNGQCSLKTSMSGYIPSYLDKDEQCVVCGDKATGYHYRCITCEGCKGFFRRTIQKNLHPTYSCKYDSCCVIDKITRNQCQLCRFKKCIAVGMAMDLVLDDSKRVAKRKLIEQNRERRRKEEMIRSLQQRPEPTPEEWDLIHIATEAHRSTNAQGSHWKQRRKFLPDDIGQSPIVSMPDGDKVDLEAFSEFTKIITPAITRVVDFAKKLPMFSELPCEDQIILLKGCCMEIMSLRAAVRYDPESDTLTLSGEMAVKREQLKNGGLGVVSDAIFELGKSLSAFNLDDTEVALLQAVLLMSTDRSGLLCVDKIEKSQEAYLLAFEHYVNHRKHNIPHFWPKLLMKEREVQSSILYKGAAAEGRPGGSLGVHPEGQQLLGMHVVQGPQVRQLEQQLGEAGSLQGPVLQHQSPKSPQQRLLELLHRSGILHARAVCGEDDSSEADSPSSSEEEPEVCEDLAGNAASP
Outline: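 HepG2 cells transiently transfected with chimeric NR-Gal4 and GAL4-UAS reporter units, dosed 24 h. Reporter mRNA quantified by RT-PCR, fluorescent labeling, HpaI digestion and capillary electrophoresis; gain-of-signal fit versus DMSO.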

[10] = read-out: Monocyte Chemoattractant Protein-1 (MCP1), CCL2 (gene 6347); test: BSK_4H_MCP1: BioMAP Diversity Plus: 4H Assay for Monocyte Chemoattractant Protein-1 (MCP1) Biomarker Activity (AID 2283018; active = hit-call score of the fitted dose curve at least 0.9, where 1 is the maximum; inactive = score below 0.9); conditions: primary human endothelial cells (HUVEC); actives raise or lower the signal
Outline: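 ELISA of MCP-1 (CCL2) 24 h after chemical dosing of HUVEC in the BioMAP 4H system. Gain or loss versus DMSO fitted; parallel SRB staining (560 nm) tracked overt cytotoxicity.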

Chain of E-selectin (Homo sapiens) (P16581 whole entry, looked up): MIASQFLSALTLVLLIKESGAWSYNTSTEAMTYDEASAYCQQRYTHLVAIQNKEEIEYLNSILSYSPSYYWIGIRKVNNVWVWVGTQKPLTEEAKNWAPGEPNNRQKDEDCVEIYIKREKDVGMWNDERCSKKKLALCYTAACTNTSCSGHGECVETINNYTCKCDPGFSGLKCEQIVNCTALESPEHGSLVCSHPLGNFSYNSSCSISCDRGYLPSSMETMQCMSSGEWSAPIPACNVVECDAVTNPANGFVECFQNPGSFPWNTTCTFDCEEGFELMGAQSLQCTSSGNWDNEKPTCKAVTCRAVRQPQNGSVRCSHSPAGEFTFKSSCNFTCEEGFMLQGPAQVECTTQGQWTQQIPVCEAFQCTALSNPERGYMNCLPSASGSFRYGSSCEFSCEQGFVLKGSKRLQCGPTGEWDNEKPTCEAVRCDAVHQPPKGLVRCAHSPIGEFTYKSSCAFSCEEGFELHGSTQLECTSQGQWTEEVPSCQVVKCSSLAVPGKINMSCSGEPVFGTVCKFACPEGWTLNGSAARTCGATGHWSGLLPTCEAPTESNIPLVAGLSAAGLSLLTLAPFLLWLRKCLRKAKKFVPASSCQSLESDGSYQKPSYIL

CCCCCCC(CO)CCCC (stereo not drawn)
outcome [1]: inactive
outcome [2]: inactive
AC50 [3]: 54.8 µM (active)
outcome [4]: inactive
outcome [5]: inactive
outcome [6]: inactive
outcome [7]: inactive
outcome [8]: inactive

CCCCOCC
outcome [1]: inactive
outcome [2]: inactive
outcome [3]: inactive

O=c1c(O)c(-c2ccc(O)cc2)oc2cc(O)cc(O)c12
outcome [1]: inactive
outcome [9]: inactive

OCCCCC(O)CO (stereo not drawn)
outcome [1]: inactive
outcome [9]: inactive

C=CC(C)C#N (stereo not drawn)
outcome [1]: inactive
outcome [3]: inactive
outcome [9]: inactive

CS(C)=O
outcome [1]: inactive
outcome [3]: inactive
outcome [9]: inactive

CS(=O)(=O)OCCCCOS(C)(=O)=O
outcome [1]: inactive
outcome [3]: inactive
outcome [4]: inactive
outcome [5]: inactive
outcome [6]: inactive
outcome [10]: inactive
outcome [7]: inactive
outcome [8]: inactive

C=Cc1ccc(C)cc1
outcome [1]: inactive
outcome [3]: inactive
outcome [9]: inactive

CCCCC(CC)COC(C)=O (stereo not drawn)
outcome [1]: inactive
outcome [3]: inactive
outcome [9]: inactive

OC[C@H]1O[C@@H]2O[C@H]3[C@H](O)[C@@H](O)[C@@H](O[C@H]4[C@H](O)[C@@H](O)[C@@H](O[C@H]5[C@H](O)[C@@H](O)[C@@H](O[C@H]6[C@H](O)[C@@H](O)[C@@H](O[C@H]7[C@H](O)[C@@H](O)[C@@H](O[C@H]8[C@H](O)[C@@H](O)[C@@H](O[C@H]9[C@H](O)[C@@H](O)[C@@H](O[C@H]1[C@H](O)[C@H]2O)O[C@@H]9CO)O[C@@H]8CO)O[C@@H]7CO)O[C@@H]6CO)O[C@@H]5CO)O[C@@H]4CO)O[C@@H]3CO
outcome [1]: inactive
outcome [3]: inactive

[O-]n1ccccc1=S.[O-]n1ccccc1=S.[Zn+2]
outcome [1]: inactive
outcome [3]: inactive

CC(=O)O[C@@H]1C[C@@H]2CC[C@@]1(C)C2(C)C
outcome [1]: inactive
outcome [3]: inactive

Nc1ccn([C@H]2CS[C@@H](CO)O2)c(=O)n1
outcome [1]: inactive
outcome [9]: inactive

Nc1ccc2c(O)cc(S(=O)(=O)O)cc2c1
outcome [1]: inactive
outcome [3]: inactive

Brc1ccc(Br)c(Br)c1
outcome [1]: inactive
AC50 [3]: 137 µM (active)

CCN(CCN)c1cccc(C)c1
outcome [1]: inactive
outcome [3]: inactive

O=C(CS)OCCOC(=O)CS
AC50 [1]: 67 µM (active)
outcome [3]: inactive

CCCCCCCCCC(=O)OC
outcome [1]: inactive
AC50 [3]: 47 µM (active)

O=C(c1ccccc1)C(O)c1ccccc1 (stereo not drawn)
outcome [1]: inactive
outcome [9]: inactive

O=C(CC(=O)c1ccccc1)c1ccccc1
outcome [1]: inactive
outcome [3]: inactive

CCCC(=O)OC(C)(C)Cc1ccccc1
outcome [1]: inactive
AC50 [3]: 63.9 µM (active)

CC(C)CC(C)CC(O)CC(C)C (stereo not drawn)
outcome [1]: inactive
outcome [3]: inactive

CN(C)C(=S)SC(=S)N(C)C
outcome [1]: inactive
outcome [3]: inactive
outcome [9]: inactive
AC50 [4]: 19.9 µM (active)
AC50 [5]: 30.9 µM (active)
AC50 [6]: 31.4 µM (active)
AC50 [7]: 31.2 µM (active)
AC50 [8]: 3.95 µM (active)

CCCC[P+](CCCC)(CCCC)CCCC
outcome [1]: inactive
outcome [9]: inactive

CN1C(=O)c2ccccc2C1=O
outcome [1]: inactive
outcome [3]: inactive

C/C=C(\C)C(=O)OCCc1ccccc1
outcome [1]: inactive
outcome [3]: inactive
outcome [9]: inactive

COc1ccccc1N=Nc1c(S(=O)(=O)O)cc2cc(S(=O)(=O)O)cc(NC(C)=O)c2c1O
outcome [1]: inactive
outcome [3]: inactive
